# Screen size: about 2,100 compounds; about 650 (31%) were called active. About 16% were inconclusive and are not listed. Calls come from the whole dose curve; as a rule, active = well fitted inhibition curve with a large enough effect; inconclusive = small, poorly fitted or top-dose-only effect; inactive = flat fitted curve, though single readings scatter. The list shows a part of the results.
# Test: qHTS for inhibitors of Vif-A3G interactions: Cherry picks; note: nearly all actives have a fitted effect of over 80% in size; for activity, negative = fluorescence increase: % of control where 0% means no effect
# Details: HeLa A3G-eYFP + Vif (tagged APOBEC3G with the HIV-1 protein that degrades it), 24 h; Potency: eYFP fluorescence increase; series mostly up to 36.9 µM; activity, negative = fluorescence increase: at the top concentration
# How it was run: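 HeLa cells stably expressing A3G-eYFP and Vif, cultured overnight then exposed to compounds at several concentrations for 24 hours at 37 C, 5% CO2; cellular yellow fluorescence (488 nm ex, 500-530 nm em) imaged on Acumen, MG132 positive control.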
# Potency is the fitted concentration of half-maximal effect.
Structure (SMILES),"activity, negative = fluorescence increase",Potency
COc1ccc(S(=O)(=O)Nc2cccc3ccccc23)cc1,-0.317% [at 46.1 µM] (inactive),–
Cc1csc(NC(=O)CCC(=O)N(CC(=O)NC2CCCC2)Cc2ccccc2)n1,4.27% [at 46.1 µM] (inactive),–
COc1ccc2nc3sc(C(=O)Nc4cc(Cl)c(OC)cc4OC)cc3cc2c1,-23.5% [at 46.1 µM] (inactive),–
CCCN(CCC)c1ccc(/C=C/c2ccnc3ccccc23)cc1,–,20.6 µM (active)
O=C(NC(=S)N1CCN(c2ccccn2)CC1)c1ccccc1,-8.21% [at 46.1 µM] (inactive),–
COc1ccc(COc2cc(-c3cccc(OC)c3)nc3ccc(NC(=O)c4ccc(OC)cc4)cc23)cc1,-7.32% (inactive),–
COc1ccccc1/C=C/C=N/n1c(-c2ccc(C)cc2)n[nH]c1=S,-5.39% (inactive),–
COC(=O)C1=C(Nc2ccc(C)cc2)C=C(C)C(C(=O)OC)C1c1cccc(OC)c1 (stereo not drawn),-10.6% (inactive),–
CCC(=O)NC(c1ccc(OC)cc1)c1c(O)ccc2ccccc12 (stereo not drawn),-5.23% (inactive),–
CC[n+]1ccc(/C=C2\Sc3ccccc3N2CCCS(=O)(=O)[O-])c2ccccc21,–,20.6 µM (active)
CCOC(=O)c1ccc(NC(=O)CSc2nc(-c3ccc(F)cc3)cc(C(F)(F)F)c2C#N)cc1,–,20.6 µM (active)
COc1ccc(-c2cnc3c(NC=O)cc(-c4cc(OC)c(OC)c(OC)c4)cn23)cc1OC,-7.24% (inactive),–
Nc1nonc1-c1nc2ccccc2n1CC(=O)Nc1cccc(C(F)(F)F)c1,–,25.9 µM (active)
Cc1ccc(NC(=O)c2ccc(NCC3CCCO3)c([N+](=O)[O-])c2)cc1Cl (stereo not drawn),–,16.4 µM (active)
CCn1c(/C=C/c2ccc([N+](=O)[O-])o2)nc2ccccc2c1=O,–,11.6 µM (active)
Cc1ccc(S(=O)(=O)N2CCCCC2)cc1NC(=O)Cn1ncc(Cl)c(Cl)c1=O,1.51% (inactive),–
CCN(CC)c1ccc(NC(=O)c2cccc(F)c2)c(C)c1,-9.15% (inactive),–
Cc1cc(C)c(/C=C2\C(=O)Nc3ccccc32)[nH]1,–,18.4 µM (active)
CC(=O)c1cccc(-c2ccnc3c2CC(C(=O)NCc2ccco2)O3)c1 (stereo not drawn),-11.6% (inactive),–
Cc1cccc(N=C2NC(=O)/C(=C/c3cccn3C)S2)c1,0.0988% (inactive),–
Cc1ccccc1/C=C\c1nc2ccccc2c(=O)[nH]1,-2.02% (inactive),–

Structure (SMILES),"activity, negative = fluorescence increase",Potency
CCOC(=O)c1ccc(/C=C2/C=C(c3ccccc3)N(c3ccc(Cl)c(C(=O)O)c3)C2=O)cc1,–,20.6 µM (active)
CCOC(=O)N1C/C(=C\c2ccccc2)C(=O)/C(=C/c2ccccc2)C1,1.58% (inactive),–
CC(C)OC(=O)c1ccc(NCc2cc(O)ccc2O)cc1Cl,-11.5% (inactive),–
COc1ccc(N/C=C/c2nc(SC)nnc2C)cc1,-23.1% [at 46.1 µM] (inactive),–
COc1cccc(N2CC(O)=C(c3nc4ccccc4c(=O)[nH]3)C2=N)c1,-12.2% (inactive),–
CCCCOc1ccc(-c2nnn(CC(=O)NCc3ccco3)n2)cc1,-5.01% (inactive),–
O=C(C[n+]1cccc2cc(Cl)ccc21)c1ccc(I)cc1,–,20.6 µM (active)
CCOc1ccc(Br)cc1C1C(C(=O)OC)=C(N)Oc2cc(N(C)C)ccc21 (stereo not drawn),-9.94% (inactive),–
CC(C)n1cc(NC(=O)c2cc(-c3ccccc3)on2)cn1,-3.25% (inactive),–
COc1cc2nc(SCC(=O)NCc3ccco3)n(Cc3ccc(Cl)cc3)c(=O)c2cc1OC,–,5.8 µM (active)
Cc1noc(C)c1CSc1nc2ccccc2c(=O)n1-c1ccccc1,-2.2% (inactive),–
COc1ccc(-c2ccc3c(c2)S(=O)(=O)c2cccc(C(=O)NCc4cccc(OC(F)(F)F)c4)c2C3=O)cc1OC,–,10.3 µM (active)
CCOC(=O)c1cnc(-n2nc(C)cc2C)nc1NNc1cc(C)nc(-c2ccccc2)n1,-4.37% [at 46.1 µM] (inactive),–
COc1ccc(NS(=O)(=O)c2cc([N+](=O)[O-])ccc2N/N=C/c2c(C)[nH]c3ccccc23)cc1,–,14.6 µM (active)
CCNC(=S)N/N=C(\C)c1ccc(N2CCOCC2)cc1,13.5% [at 46.1 µM] (inactive),–
O=C(/C=C/c1ccncc1)c1cc(Cl)ccc1O,-5.76% [at 46.1 µM] (inactive),–
CN(C)c1ccc(C2C=C(c3ccc(Cl)cc3OC(F)F)Nc3ncnn32)cc1 (stereo not drawn),-23.3% (inactive),–
COc1cc(Cl)c(C)cc1NC(=O)CN1CCN(C(=O)C2CC2)CC1,-5.23% (inactive),–
COc1ccc(OC)c(C2CC(=O)c3c([nH]c(C(=O)OCC4CCCO4)c3C)C2)c1 (stereo not drawn),-7.09% (inactive),–
C/C(=N\NC(=O)c1cc(-c2ccncc2)nc2ccccc12)c1ccc(N2CCOCC2)cc1,-12.7% (inactive),–
O=C1CCCN1c1ccc(S(=O)(=O)Nc2ccc3c(c2)OCCO3)cc1,-8.96% (inactive),–

Structure (SMILES),"activity, negative = fluorescence increase",Potency
Cc1c(C(=O)Nc2cnccn2)oc2ccccc12,-1.49% (inactive),–
CCCn1nc(C(=O)N2CC(=O)Nc3ccccc32)c2ccccc2c1=O,-5.96% (inactive),–
O=C(NC(=S)Nc1ccc(-c2ccccc2)cc1)c1ccccc1,7.46% [at 46.1 µM] (inactive),–
N#CC1=C(N)Oc2cc(N)ccc2C1c1ccccc1F (stereo not drawn),-0.998% (inactive),–
O=C(/C(=C/c1ccc(Cl)cc1)c1nc2ccccc2[nH]1)c1cccs1,3.24% (inactive),–
Cc1cc(C(F)(F)F)c(C#N)c(SCC(=O)Nc2nc3ccccc3s2)n1,–,18.4 µM (active)
CCS(=O)(=O)N1N=C(c2cccc(NS(C)(=O)=O)c2)CC1c1ccc(C)cc1 (stereo not drawn),–,18.4 µM (active)
O=C(Cn1ncc(Cl)c(Cl)c1=O)NCC1CCCCC1,-8.17% (inactive),–
COc1ccc(COc2cc(-c3cccc(OC)c3)nc3ccc(NC(=O)C(C)C)cc23)cc1,-2.87% (inactive),–
COc1cc(/C=C(\C#N)c2nc3ccccc3[nH]2)ccc1O,–,5.8 µM (active)
NNC(=O)c1cc2sccc2s1,-0.459% (inactive),–
COc1ccc2nc(SCC(=O)Nc3ccc4sc(C)nc4c3)c(C#N)cc2c1,–,20.6 µM (active)
Cc1cccc(OCCOc2ccccc2C=C(C#N)C#N)c1,-1.93% (inactive),–
Nc1c(N(CCC2=CCCCC2)C(=O)c2ccc([N+](=O)[O-])o2)c(=O)[nH]c(=O)n1Cc1ccccc1,–,18.4 µM (active)
COc1cc(N2CCCC2)c(OC)cc1/C=C1/NC(=S)NC1=O,–,2.5 µM (active)
Cc1ccc2[nH]c3c(c2c1)CN(C(=O)CN1CC(C)OC(C)C1)CC3 (stereo not drawn),-22.7% (inactive),–
O=C(Cc1ccccc1)NCc1ccc(-n2cccc2)cc1,-1.88% (inactive),–
Nc1c(C(=O)Nc2ccc(S(=O)(=O)N3CCCC3)cc2)sc2nc3ccc(OC(F)(F)F)cc3cc12,–,20.6 µM (active)
Nc1nonc1-c1nc2ccccc2n1Cc1ccc(F)cc1,-10% (inactive),–
CN(C)c1ccc(/C=C2\SC(N3CCCCC3)=NC2=O)cc1,–,23.1 µM (active)
O=[N+]([O-])c1cc(-c2nc(-c3ccccc3)no2)ccc1NCc1ccco1,–,10.3 µM (active)

# — PubChem BioAssay AID651812 (National Center for Advancing Translational Sciences (NCATS), 2012)
